Experimental data: the OligoGym collection

Target: TSPYL2
Assay: pooled miR-30 sensor sort-seq; sequence = guide strand
Details: shRNA
Further: reference of the scale not given here.

Sequence | sensor-assay potency score (higher = more potent)
TCTCTGTCGTCATCATCGCTGC | -0.7
TTGATAATCTCAGCAATCCTGT | -0.197
ATGTCTGAGATCCTGTACCTGC | -1.08
ATAGATGTCCTCATCTTGCTGG | 0.469
TCAATGTCTGAGATCTCGCTGA | 0.0217

Target: TTC27
Assay: as above
Details: shRNA

Sequence | sensor-assay potency score (higher = more potent)
TTGCTGAACCTTGATAGTCTTC | -0.804
TGAACCTTGATAGTCTTCCAAG | -1.57
TTTAAGGACCTGAACATCTTTG | -0.304
TACAGATGTATCTTTTACCAGC | -0.789
TACACACTCTTGAAACTCCTTA | 0.361
TACACTTGAGAGCTTCTTGTAA | -0.514
TTCTAGAGTCACACAGCGCTGA | 0.0912
TTTTTCTCCAGCTCTTGTCTAA | -0.459
TATCCAACTGATCTTTTGCTTT | -0.994
TTCTTTTGAAAATTAGTGCAGA | -0.195
TTACTTTTTGTTTTAATCGGAT | -0.347
TTAAAAATCAATATCTTGCATT | -0.512

Target: TTC7A
Assay: as above
Details: shRNA

Sequence | sensor-assay potency score (higher = more potent)
TCTCCTTCAAACACTGCTCCAG | -0.633
TTTGATGACAAAAGCCTCCGAC | -0.154
TTCATCTTGCTTGGACTTCAGG | -0.871
TTCAGATGCCTCGACGTGCTGT | -0.177
TTCTGCAAGCTCACTGTCCGGT | 0.427
TTTGGCTTCGCTCATCTTCGGC | -0.912
TTGTGGTCTTCTCCAATTCCTG | -1.59
TTGGCTTCGCTCATCTTCGGCT | -0.61
TCTTGCTTGGACTTCAGGGTGG | 0.115
TAGAGTACTGAGTGAGAAGTGG | -0.197
TGGCACTGGAGATCTGTCGGAC | -0.75
TTCCTCGATGTTGTCCTTGGGG | -0.621

Target: TTLL3
Assay: as above
Details: shRNA

Sequence | sensor-assay potency score (higher = more potent)
TTGCACGCCAGCACAGAGCCGG | -1.05
TAAATCATCGAAGTCGAACAGC | -0.665
TAGCTGTCGCGGTAGAACCACA | -1.71
TGTCGCGGTAGAACCACACGGT | -0.291
TAGGGTATGACTTCCACTCAGA | -0.0416
TTTGCCTTTGGCCTTGACCTTC | -0.876
ATCATCGAAGTCGAACAGCTGT | -0.524
TTGACCTTCCGACAGGTGCTAG | -0.947
TTGGATTGTAAAGATCTTCTTC | 0.486
TTCTGCACCACCCACTTGCCGT | -1.06
TTTATTTGGTGTTGGATCCAGG | -0.616
